The values below come from the supplement of paper PMC11219838.

SMILES strings stand for the structures.

This assay has as its system Caenorhabditis elegans L1 (N2). Description: survival and reproduction score of C. elegans L1 (0: 0-10 living worms, 1: 11-20, 2: 21-50, 3: >50, 4: overgrown) (score 0-4); higher = more worms, less nematicidal, active = 1 or less; extreme values may be limits of the assay. The following applies: 60 µM; 6 days; temperature: 20 °C. As to the method: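 DODA library (846 commercial 1,3,4- and 1,2,4-oxadiazole compounds plus commercial nematicide controls) screened at a single dose of 60 µM (0.6% DMSO) in 96-well plates, two biological replicates. Read-outs: C. elegans N2 L1 survival/reproduction score at day 6, 20 °C (0: 0-10 worms, 1: 11-20, 2: 21-50, 3: >50, 4: overgrown/starved). C. elegans daf-2 dauer, D. dipsaci and M. hapla J2 mobility at day 5, 20 °C, and P. penetrans mobility at day 5, 20 °C, each relative to DMSO controls. M. hapla egg hatching at day 12, 25 °C, relative to the mean of 8 DMSO wells on the same plate.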
Take `COc1nc2ccc(C)cc2cc1-c1noc(-c2ccncc2)n1`: the “survival and reproduction score” value was 4 (inactive).
`Clc1ccc(-c2noc(COc3ccc4c(c3)OCO4)n2)cc1`: the “survival and reproduction score” value is 4 (inactive).
Consider `COc1ccc(-c2noc(-c3ccccc3C)n2)cc1`, for which the “survival and reproduction score” value was 0 (active).
With `COc1ccccc1-c1noc(-c2ccccc2)n1`, the “survival and reproduction score” value is 4 (inactive).
Turning to `Cc1ccc(-c2nc(-c3cccnc3)no2)cc1Cl`, the “survival and reproduction score” value was 0 (active).
Turning to `Brc1ccc(-c2nc(-c3ccccc3)no2)cc1`, the “survival and reproduction score” value was 0 (active).
In the case of `CCCOc1ccc(-c2nc(-c3ccncc3)no2)cc1`, the “survival and reproduction score” value was 0 (active).
On to `COc1ccc(-c2nc(-c3ccccc3Cl)no2)cc1`, for which the “survival and reproduction score” value is 4 (inactive).
In the case of `COc1ccccc1-c1nnc(SCc2ccc(F)cc2)o1`, the “survival and reproduction score” value was 4 (inactive).
As for `Clc1ccc(-c2nnc(SCc3ccccc3)o2)c(Cl)c1`, the “survival and reproduction score” value is 4 (inactive).
For `COc1ccc(CCC(=O)Nc2ccc(-c3noc(COc4ccccc4C)n3)cc2)cc1`, the “survival and reproduction score” value was 4 (inactive).
Under `Ic1ccc(-c2nc(-c3cccnc3)no2)cc1` stands 0 (active).
With `Cc1ccc(NC(=O)CSc2nnc(-c3ccco3)o2)cc1Cl`, the “survival and reproduction score” value is 4 (inactive).
`COc1cccc(-c2nnc(SCc3ccccc3C)o2)c1`: the “survival and reproduction score” value was 4 (inactive).
Consider `COc1ccccc1NC(=O)c1ccccc1-c1nc(-c2ccccc2F)no1`, for which the “survival and reproduction score” value is 4 (inactive).
With `COc1ccc(-c2noc(COc3ccc(Br)cc3)n2)cc1`, the “survival and reproduction score” value is 2 (inactive).
Under `O=C(CSc1nnc(-c2cccc(Cl)c2)o1)Nc1nccs1` stands 4 (inactive).
With `Cc1ccc(-c2noc(-c3ccco3)n2)s1`, the “survival and reproduction score” value is 0 (active).
On to `O=C(CSc1nnc(-c2ccc(Br)cc2)o1)NC1CCCCC1`, for which the “survival and reproduction score” value is 4 (inactive).
With `CCn1c(C)cc(C(=O)CSc2nnc(-c3ccccc3)o2)c1C`, the “survival and reproduction score” value is 4 (inactive).
For the compound `COc1ccc(-c2nnc(SCC(=O)Nc3ccc(C(C)C)cc3)o2)cc1`, the “survival and reproduction score” value is 4 (inactive).
As to `CCOc1ccccc1-c1nnc(SCc2ccc(C(=O)OC)o2)o1`, the “survival and reproduction score” value was 4 (inactive).
Then `COc1nc(-c2ccccc2)ccc1-c1noc(-c2ccco2)n1`, with 1 (active); and `COc1ccc(-c2noc(-c3cccc(Cl)c3)n2)cc1`, with 4 (inactive).
For the compound `COc1cccc(-c2noc(-c3ccccc3C)n2)c1`, the “survival and reproduction score” value was 0.5 (active).
On to `Cc1ccccc1-c1noc(CSc2nc3ccccc3[nH]2)n1`, for which the “survival and reproduction score” value was 4 (inactive).
Under `Cc1ccccc1-c1noc(-c2ccccc2OCC(N)=O)n1` stands 4 (inactive); under `COc1ccc(Cl)cc1-c1nc(-c2ccc3c(c2)OCO3)no1`, 4 (inactive); under `Cc1ccoc1-c1nnc(-c2ccco2)o1`, 3.5 (inactive).
Take `Cc1cccc(-c2noc(-c3ccccc3Br)n2)c1`: the “survival and reproduction score” value was 3.5 (inactive).
As to `COc1ccc(-c2noc(CSc3nc(C)cc(C)n3)n2)cc1`, the “survival and reproduction score” value was 4 (inactive).
Regarding `Cc1cc(Cl)ccc1OCc1nc(-c2ccccc2)no1`, the “survival and reproduction score” value was 4 (inactive).
As for `Cc1nc(CSc2nnc(-c3ccc(Cl)cc3)o2)cs1`, the “survival and reproduction score” value was 4 (inactive).
Take `CC(=O)Nc1ccc(NC(=O)c2ccccc2-c2nc(-c3cccc(C)c3)no2)cc1`: the “survival and reproduction score” value was 4 (inactive).
Under `CCCCc1ccc(-c2nc(-c3cccnc3)no2)cc1` stands 0 (active).
Then `CC(Sc1nnc(-c2ccccc2)o1)C(=O)Nc1nccs1` (stereo not given), with 4 (inactive); and `Cc1cc(Cl)ccc1OCc1nc(-c2cccnc2)no1`, with 4 (inactive).
In the case of `Cc1ccc(OCc2nc(-c3ccc4c(c3)OCO4)no2)cc1C`, the “survival and reproduction score” value is 4 (inactive).
In the case of `Cc1cc(OCc2nc(-c3cccnc3)no2)ccc1Cl`, the “survival and reproduction score” value was 4 (inactive).
`Clc1ccc(CSc2nnc(-c3ccccc3Cl)o2)cc1`: the “survival and reproduction score” value was 4 (inactive).
